# About 83,000 compounds went through this panel and 20% of them were active in at least one assay; those are over-represented in the sample as a whole.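 48-hour exposure, single concentration, 96-well plates; percent growth endpoint where 0 means no net growth. Active: below 10.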 Activity calls are given as the source filed them.
# System: KM12 colon
# Assay: NCI-60 one-dose screen, 48 h (100 = growth as untreated, 0 = no growth, -100 = all killed)
# Details: 10 µM unless noted
row,Compound,growth
1,CC(Br)C(O)c1cc2c(cc1Br)OCO2 (centres undefined),108% (inactive)
2,OC1CC2c3ccccc3C1c1ccccc12 (centres undefined),107% (inactive)
3,Cc1cc(C)c(S(=O)(=O)N2CCN(c3cc4c(cc3F)c(=O)c(C(=O)O)cn4C3CC3)CC2)c(C)c1,60.7% (inactive)
4,O=C(c1ccccc1)C(Cl)C(Cl)c1ccccc1 (centres undefined),81.3% (inactive)
5,Cc1cc(Cl)ccc1OC(C)C(=O)Nc1nnc(C2CC2)s1 (centres undefined),107% (inactive)
6,Cc1sc2nc(CSc3nnc(-c4ccco4)o3)[nH]c(=O)c2c1C,118% (inactive)
7,CCCCCCCCCCCCCCCCCCOc1cccc(CCOP(=O)(O)OCC[N+](C)(C)C)c1,50.1% (inactive)
8,C=CCOc1ccc(/C(O)=C2\C(=O)C(=O)N(c3nccs3)C2c2ccccc2F)cc1 (centres undefined),89.4% (inactive)
9,CC/C(=C(\c1ccc(O)cc1)c1ccc(OCCN(C)CCN(C)C(=O)CCC(=O)c2c(C)[nH]c(/C=C3\N=C(c4ccc[nH]4)C=C3OC)c2C)cc1)c1ccccc1,42.4% (inactive)
10,Cc1ccc(Oc2nc3ccccc3cc2-c2nnc(Cn3c(COc4ccccc4)nc4ccccc43)o2)cc1,16.7% (inactive)
11,CCOC(=O)c1cc(/C(=N\O)c2cc(OC)c(OC)c(OC)c2)n2cc(C)cc(C)c12,20.7% (inactive)
12,NC(=O)c1ccc2c(c1)OCO2,103% (inactive)
13,NC(=O)NNC(=O)c1ccccc1,103% (inactive)
14,O=c1c2cccc3c(Nc4ccc(F)cc4)ccc(c32)c2nc3ccccc3n12,74.4% (inactive)
15,C=C1C(=O)O[C@H]2[C@H]1CC/C(COC(=O)NCc1cc(OC)c(OC)c(OC)c1)=C\CC[C@@]1(C)O[C@@H]21,92% (inactive)
16,Cc1cc(C(=O)O)c(N)c(C)n1,110% (inactive)
17,Cc1ccc(Nc2ncnc3c2sc2ncccc23)cc1,105% (inactive)
18,O=C1CCC(=O)N1Cc1ccccc1,96.4% (inactive)
19,COc1ncc(-c2ccc3ncnc(Nc4cccc(Cl)c4)c3c2)cc1NS(=O)(=O)C1CC1,69.7% (inactive)
20,O=C(Nc1ccc(I)cc1)c1cccc([N+](=O)[O-])c1O,14.1% (inactive)

row,Compound,growth
1,COc1cc(NC(=O)CCl)ccc(=O)c1,89.6% (inactive)
2,COc1ccc(/C=C/c2nc(N3CCOCC3)c3nc(Cl)c(Cl)cc3n2)cc1OC,93.9% (inactive)
3,CCCCCCCC/C=C\CCCCCCCCOc1ccccc1CCOP(=O)(O)OCC[N+](C)(C)C,21.8% (inactive)
4,COC(=O)c1ccc(C)cc1,108% (inactive)
5,COc1ccc(/C(=N/O)c2cc(OC)c(OC)c(OC)c2)c(OC)c1N,23.8% (inactive)
6,COc1ccc(C2CC(=O)Nc3c2c(C)nn3-c2nc3ccccc3[nH]2)cc1OC (centres undefined),82.6% (inactive)
7,C=C1C(=O)O[C@H]2[C@H]1CC/C(COC(=O)NCCc1cccc(OC)c1)=C\CC[C@@]1(C)O[C@@H]21,63.7% (inactive)
8,COc1ccc(-c2cn[nH]c2-c2cc(OC)c3c(c2)OCCO3)cc1,3.46% (active)
9,CCN(Cc1ccccc1)c1ccc(SC#N)cc1,41.3% (inactive)
10,Cc1ccc2c(c1)C(C)Cc1c(ncnc1-n1cnc3ccccc31)N2C (centres undefined),13.8% (inactive)
11,Cc1nc2sccn2c1-c1csc(Nc2ccccc2Cl)n1,29.6% (inactive)
12,C=CCc1cc(Cl)cc2c(OC(C)=O)c(C(C)=O)c(-c3ccccc3)nc12,99.5% (inactive)
13,Cc1nc2scc(-c3ccccc3)n2c(=O)c1CCO,103% (inactive)
14,COc1ccc(/C=C\c2cc(OC)c(OC)c(OC)c2)c(NS(=O)(=O)c2ccc(C(C)(C)C)cc2)c1O,12.1% (inactive)
15,CCCCCCOc1ccc(C2(Cl)c3ccccc3N(C)c3ccccc32)cc1,62.9% (inactive)
16,CC(C)C[C@H](NC(=O)[C@H](Cc1ccccc1)n1ccc(N2CCCCC2)cc1=O)B(O)O,1.6% (active)
17,Cc1ccccc1C(=O)c1ccccc1C(=O)O,107% (inactive)
18,CC1CCc2c(sc(NC(=O)CSc3nnc4ccccn34)c2C(N)=O)C1 (centres undefined),108% (inactive)
19,COc1ccc2c(c1)C=CC(C#N)N2C(=O)c1ccccc1 (centres undefined),13.4% (inactive)

# Reference: PubChem BioAssay (NCI)
